Structures are written as SMILES.

What is called Inhibition is the drop in the measured response relative to a control, in per cent. A lower Inhibition goes with little suppression.

This test relates to HepG2. Nature of the test: GSK_TCMDC: Percent inhibition of human HepG2 cell line. Test compounds present at 10uM. It is filed as functional.
`Cc1ccc(S(=O)(=O)Nc2ccc(Nc3nccc(Nc4cccc5[nH]ncc45)n3)cc2)cc1` returned an Inhibition of 57%.
With `Cc1cc(NC(=O)c2ccco2)ccc1OC1CCN(Cc2ccccc2)CC1.O=C(O)C(F)(F)F` the figure was 3%; with `C=CCC(C)n1ncc2c3c(N)nc(N)nc3ccc21` (centres undefined), 66%; with `Cc1cc(-c2ccc(CNC3CCN(C)CC3)cc2)ccc1S(=O)(=O)NCc1ccccc1.O=C(O)C(F)(F)F`, 52%.
Consider `NC(=O)c1cccc(-n2ccc3cc(CNC4Cc5ccccc5C4)ccc32)c1.O=C(O)C(F)(F)F`, for which the Inhibition was 17%.
With `CC(C)=CCN1CCC(C(=O)Nc2ccc(-c3nc4ccccc4[nH]3)cc2)CC1` the figure was 0%.
Consider `Oc1c(CN2CCCC(C(F)(F)F)C2)cc(Cl)c2ccccc12` (centres undefined), for which the Inhibition is given as 23%.
To `Cc1ccc(-c2nnc(-c3ccc(C(=O)NC4CCN(Cc5ccc(C#N)cc5)CC4)cc3)o2)cc1Br` belongs 41%; to `COc1cc(C=C(C2=NC(=O)CS2)c2nc3cccnc3n2C)ccc1O`, 7%.
With `O=c1cnc2ccc(F)cc2n1CCN1CCC(NCc2cc(-c3ccccc3)cs2)CC1` the figure was 0%; with `Cc1noc(C)c1-c1cccc(CNCc2ccc(-c3cccc(-c4nc5cccc(C)c5[nH]4)c3)cc2)c1.O=C(O)C(F)(F)F`, 24%.
To `CC(C)(C)OC(=O)n1cc(C2CCN(CCCC34CCCc5cccc(c53)NC4=O)CC2)c2ccncc21` (centres undefined) belongs 20%; to `C[C@H]1CN(Cc2cccc(-c3cc(CNC(=O)c4cccc(C(=O)c5ccc(Cl)c(Cl)c5)c4)ccc3F)c2)CCN1`, 40%.
`O=c1cc(NCCCNC2CCCc3c2ccc2ccccc32)[nH]c2ccccc12` (centres undefined) came in with an Inhibition of 0%.

For the origin of these results see ChEMBL document CHEMBL1157539, “Thousands of chemical starting points for antimalarial lead identification” (Nature, 2010).
